Laboratory results published in PubChem BioAssay (NCI).
About 79,000 compounds went through this panel and 15% of them were active in at least one assay; those are over-represented in the sample as a whole. Calls of active or inactive are those of the source. No stated cut-off is given here; in the data, active means growth inhibition above about 70%; inactive means the rest.

How the values were obtained:
[1] = NCI Yeast Anticancer Drug Screen. Data for the rad50 strain (AID 155);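 further: 0% = growth of vehicle-only cultures of the same strain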; details: S. cerevisiae rad50 strain growth inhibition; at 50.0 µM; active compounds read high
Procedure, shortened: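 Inhibition values express reduced yeast growth in compound-treated cultures relative to vehicle-treated controls.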

[2] = NCI Yeast Anticancer Drug Screen. Data for the mec2-1 strain (AID 157); details: S. cerevisiae mec2-1 strain, at 50.0 µM, active compounds read high
Procedure, shortened: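 Using mec2-1 yeast: add compound, measure growth, express inhibition versus vehicle-treated cultures.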

[3] = NCI Yeast Anticancer Drug Screen. Data for the sgs1 mgt1 strain (AID 161);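 further: 0% = growth of cultures given vehicle only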; details: S. cerevisiae sgs1 mgt1 strain, at 50.0 µM, active compounds read high
Procedure, shortened: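 Percent growth inhibition was derived by comparing compound-exposed mutant yeast with vehicle-exposed cultures. The strain carries alterations in DNA damage repair.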

[4] = NCI Yeast Anticancer Drug Screen. Data for the cln2 rad14 strain (AID 165);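 further: 0% = growth equal to vehicle treated cultures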; details: S. cerevisiae cln2 rad14 strain, at 50.0 µM, active compounds read high
Procedure, shortened: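 Yeast strain cln2 rad14, bearing defects in cell cycle control and DNA repair, serves as the test system; values reflect growth inhibition compared with vehicle.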

[5] = NCI Yeast Anticancer Drug Screen. Data for the bub3 strain (AID 167); details: S. cerevisiae bub3 mutant strain, at 50.0 µM, active compounds read high
Procedure, shortened: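 Steps: expose the mutant yeast strain to compound; grow alongside vehicle-treated cultures; measure growth; express inhibition against the vehicle cultures.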

[6] = NCI Yeast Anticancer Drug Screen. Data for the mlh1 rad18 strain (AID 175); details: S. cerevisiae mlh1 rad18 strain growth inhibition; at 50.0 µM; active compounds read high
Procedure, shortened: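 Steps: expose repair-defective yeast to compound; measure growth; express inhibition against vehicle-treated controls.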

Measured: growth inhibition

CCC(C)(C)c1ccc(O)c(CNCCO)c1
inactive: [1] 26.8% | [2] -2.55% | [3] 2.9% | [4] -18.9% | [5] 7.55% | [6] 8.85%

Cc1c(C)c(C(=O)O)c(C)c(C)c1C(=O)O
inactive: [1] 25.9% | [2] -8.1% | [3] 17.9% | [4] 9.1% | [5] 24.4% | [6] 0.05%

O=S1(=O)NNC(=NCc2ccc(Cl)c(Cl)c2)c2ccccc21
inactive: [1] 11.2% | [2] -11.8% | [3] -6.15% | [4] -1.4% | [5] 3.2% | [6] -16.4%

Cc1ccc(S(=O)(=O)N(N)CCC#N)cc1
inactive: [1] 7.3% | [2] 4.55% | [3] 14.8% | [4] -24.1% | [5] -10.1% | [6] 14.6%

C=CCNC(=S)NCc1ccc(Cl)cc1
inactive: [1] 21.3% | [2] 7.8% | [3] 22.7% | [4] -46.6% | [5] 5.15% | [6] 12.1%

O=C(CCCCCC(=O)NO)NO
inactive: [1] -0.8% | [2] -6.05% | [3] -7.2% | [4] -20.3% | [5] -9.4% | [6] -1.55%

CCc1n[nH]c(=O)n1/N=C/c1ccccc1O
inactive: [1] -9.2% | [2] 3.8% | [3] -5.75% | [4] 3.4% | [5] -0.35% | [6] 24.6%

CC(=Nc1ccc(C)cc1)NNc1nc2ccccc2s1
inactive: [1] 15.1% | [2] -7.3% | [3] 13.2% | [4] -37.2% | [5] 17.3% | [6] 25%

COc1ccc2nc(Cl)sc2c1
inactive: [1] 32.4% | [2] -17.6% | [3] 41.4% | [4] 21.4% | [5] 42.1% | [6] 13.6%

CC(NC(=O)C(N)CC(=O)O)NC(=O)C1CCC1 (stereo unspecified)
inactive: [1] -39.9% | [2] -48.1% | [3] -19.2% | [4] 24.6% | [5] 8.6% | [6] -35.8%

CCC[N+](CCC)=c1ccc2nc3c(C)cc(N(CC)CC)cc3sc-2c1
inactive: [1] -60.6% | [2] -6.45% | [3] -20.6% | [4] -126% | [5] -130% | [6] -39.2%

CN(C)CC1OCCc2ccccc21 (stereo unspecified)
inactive: [1] 10.1% | [2] 2.9% | [3] 3.75% | [4] 0.6% | [5] 6.05% | [6] 10%

COc1ccc(C2c3cc4c(cc3OC3(N5CCCC5)CCCC23)OCO4)c(OC)c1 (stereo unspecified)
inactive: [1] 0.85% | [2] -6.8% | [3] -1.5% | [4] 14.2% | [5] 15.2% | [6] 11.6%

Cn1c(=O)c2c(nc3sc4ccccc4c(=O)n32)n(C)c1=O
inactive: [1] 19.2% | [2] -9.05% | [3] -7.4% | [4] 16.6% | [5] -30.9% | [6] 13.8%

CCOC(=O)/C=C1\NCCc2ccccc21
inactive: [1] -6.85% | [2] 1.45% | [3] 8.5% | [4] 24% | [5] 4.8% | [6] 4.55%

Cc1ccc(S(=O)(=O)N/N=C2/CCC(C(C)(C)C)CC2Br)cc1 (stereo unspecified)
inactive: [1] 3.9% | [2] -2.4% | [3] -6.35% | [4] -2.9% | [5] 17.4% | [6] 2.1%

Cc1nc2c(cc1C(=O)N/N=C/c1ccc([N+](=O)[O-])cc1)c(=O)n(C)c(=O)n2C
inactive: [1] -33.4% | [2] -21.8% | [3] -11.9% | [4] -5.75% | [5] -50.9% | [6] 18.1%

CCN(CC)CCNc1ccc2ncn3c4ccccc4c(=O)c1c23
inactive: [1] 19.9% | [2] 8.85% | [3] -16.1% | [4] 33.1% | [5] 29.1% | [6] 42.9%

O=C(NCCCN1CCN(CCCNC(=O)Nc2ccc(Br)cc2)CC1)Nc1ccc(Br)cc1
inactive: [1] 27.7% | [2] 10.8% | [3] 38.4% | [4] 12.2% | [5] -1.5% | [6] 23.4%

COc1ccccc1-n1c(O)c(N=Nc2ccc(Cl)cc2)c(=O)n(-c2ccc(I)cc2)c1=S
inactive: [1] 45.4% | [2] 10% | [3] 36% | [4] -9% | [5] 1.25% | [6] 27.1%

CCOC(=O)Nc1nc2c(s1)c([N+](=O)[O-])cn2C
inactive: [1] 11.6% | [2] 7% | [3] 17.1% | [4] 2.45% | [5] 4.6% | [6] 20.6%

O=C(C[n+]1cccc(C(=O)Nc2ccccc2)c1)Nc1ccc(Cl)cc1
inactive: [1] -2.65% | [2] -0.7% | [3] -2.35% | [4] 0.35% | [5] 6.7% | [6] 7.35%

Cc1ccc(O)c(C(C)C)c1
inactive: [1] -26.4% | [2] -48.8% | [3] -34.4% | [4] -16.1% | [5] -40.2% | [6] -8.6%

CN(C)CC(Cc1ccccc1)c1ccccc1 (stereo unspecified)
inactive: [1] -19.9% | [2] -10.9% | [3] -18.6% | [4] 7.6% | [5] -5.4% | [6] -17.6%

Cc1ccc(F)c(N)c1
inactive: [1] 26.8% | [2] -17.2% | [3] 24.1% | [4] 5.8% | [5] 5.75% | [6] 27.9%

c1cc2c3c(cc4c(c3c1)CCCC4)CC2
inactive: [1] -6.95% | [2] -20.9% | [3] -12.9% | [4] -23.6% | [5] 5.45% | [6] -4.75%

O=[N+]([O-])c1ccc(/C=C/c2csnn2)cc1
inactive: [1] -16.7% | [2] -31.8% | [3] -13.8% | [4] 22% | [5] 2% | [6] -24.6%

Cc1ccc(NC(=O)/C=C/c2ccccc2)cc1
inactive: [1] -2.85% | [2] -8.1% | [3] -3.15% | [4] -3.95% | [5] 10.2% | [6] 10.9%

CC(C)CCOC(=O)NC1c2ccccc2Oc2ccccc21
inactive: [1] -10% | [2] 3.55% | [3] 3.65% | [4] 18% | [5] 0.1% | [6] -1.3%

N#C/C(=C1\OC(=O)C(c2ccc(Br)cc2)=C1O)c1ccc(Br)cc1
inactive: [1] 8.15% | [2] 2.45% | [3] -4% | [4] 5.3% | [5] -3.85% | [6] 26.4%

c1ccc2cc3ccccc3cc2c1
inactive: [1] 5.75% | [2] 10.7% | [3] -18.5% | [4] -42.6% | [5] -0.85% | [6] 3.7%

CC(=O)Nc1ccc(Cc2ccc3[nH]c(=O)cc(C)c3c2)cc1
inactive: [1] -16.3% | [2] 18.6% | [3] 15.8% | [4] 5.35% | [5] -30.1% | [6] 12.9%

O=C(O)C(Cc1ccc2c(c1)CCC2)(Cc1ccc2c(c1)CCC2)C(=O)O
inactive: [1] 26.9% | [2] 13.3% | [3] -4% | [4] 33.3% | [5] 22.8% | [6] 12.1%

N#CCc1nn(-c2ccccc2)c2ncn(N)c(=N)c12
inactive: [1] -8.45% | [2] -14.8% | [3] -9.6% | [4] -22.2% | [5] 6.2% | [6] -12.2%

CSCCC(NC(=O)OCc1ccccc1)P(=O)(O)c1ccccc1 (stereo unspecified)
inactive: [1] -56% | [2] -41.1% | [3] -34% | [4] 13.2% | [5] 14.8% | [6] -11%

O=C(O)CN1C(=O)NC(C2CC2)(C2CC2)C1=O
inactive: [1] -3.15% | [2] -7.15% | [3] -12.8% | [4] -23.2% | [5] 8.85% | [6] 6.6%

CSc1ccc(NC(=O)Nc2ccc(Cl)cc2C(=O)c2ccccc2)cc1
active: [1] 96.5% | [2] 97.8% | [3] 93.7% | [4] 98% | [5] 88.5% | [6] 97.8%

C/C=C/C(O)CC (stereo unspecified)
inactive: [1] 13.8% | [2] -38.4% | [3] 3.2% | [4] -0.85% | [5] -10.8% | [6] 0.5%

O=C(CC(C(=O)c1ccc(F)cc1)c1ccsc1)c1cccs1 (stereo unspecified)
inactive: [1] 13.8% | [2] 2.3% | [3] 26.8% | [4] 16.5% | [5] 8.5% | [6] 3%

c1ccc(Cc2c[nH]c3ccccc23)cc1
inactive: [1] 9.45% | [2] -0.05% | [3] 9.4% | [4] -9.6% | [5] -1.85% | [6] 14.9%

CCOP(=O)(c1ccccc1)C(C)C (stereo unspecified)
inactive: [1] -7.85% | [2] -0.5% | [3] -1.7% | [4] -40% | [5] -0.65% | [6] -0.2%
